Results on 90 molecules are retold here after PubChem BioAssay AID1662 (Broad Institute, 2009).

The campaign covered roughly 300,000 compounds. About 4,000 (1.3%) were called active. For the sample, actives were picked, then their nearest neighbours and some compounds at random. Unmarked numbers belong to inactive results.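 The calls were made as follows: active = mean replicate score, as percent of positive control median, at least 50; inconclusive = mean below 50 but one replicate at or above 50; inactive = mean and every replicate below 50.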

The test is described as follows: S. pyogenes SKKanGAS growth inhibitors in kanamycin, primary screen, streptokinase expression inhibitor project, SKKanGAS strain, BacTiter-Glo luminescence (AID 1662).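 Also: strain carries kanamycin resistance gene driven by streptokinase promoter and grows in 40 µg/ml kanamycin; loss of luminescence reflects streptokinase promoter inhibition or plain growth inhibition; 0% = median of DMSO wells and 100% = positive control at its reference dose.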 As to conditions: 6 h, at 7.5 µM, hits give high values.
Consider `O=C(NC(Cc1c[nH]c2ccccc12)C(=O)N/N=C/c1ccc(Br)cc1)c1cccs1` (stereo not given), for which the inhibition (commonly the relative decrease from the control value, in per cent) was 66.8% (active). The value for `Cc1cccc(N(CC(=O)N=Nc2c(O)[nH]c3ccccc23)S(C)(=O)=O)c1C` was 15.7%; that for `COCc1c(C(=O)OCc2c(C)noc2C)oc2ccccc12` was 2.6%; that for `Cc1ccsc1CNn1cnnc1SCc1ccccc1F` was -0.394%. `O=C(COC(=O)CNS(=O)(=O)c1ccc(F)c(F)c1F)NC1CCCC1`: the inhibition is 2.52%.

In the case of `Fc1ccccc1CNC(=S)Nc1ccc(Cl)cc1`, the inhibition is 18%.

In the case of `COc1ccc(OCC(=O)NCCS(=O)(=O)N2CCN(c3ccc(F)cc3)CC2)cc1`, the inhibition is -2.54%. For `O=C(Nc1cccc(-c2nc3ccccc3[nH]2)c1)c1ccc(C(=O)Nc2cccc(-c3nc4ccccc4[nH]3)c2)cc1` the value was 64% (active); for `CC(=O)Nc1nc(N(C)C)nc(N(C)C)n1`, 2.59%.

`COCCSc1nnc(NC(=O)CCS(=O)(=O)Cc2ccccc2)s1`: the inhibition is -1.08%. On to `Oc1c(CN2CCN(c3ccc(F)cc3)CC2)cc(Cl)c2cccnc12`, for which the inhibition was 81.2% (active). Regarding `O=C(Nc1ccc2nc3n(c(=O)c2c1)CCCCC3)c1ccccc1Cl`, the inhibition is -2.99%. As to `Cn1cccc1C(C#N)c1ccccc1C#N` (stereo not given), the inhibition is 0.367%.

On to `O=c1c2cc(Br)ccc2nc(-c2cccc(Cl)c2)n1O`, for which the inhibition is 78.4% (active). As for `Cc1sc2nc(SCCO)n(-c3ccccc3)c(=O)c2c1C`, the inhibition was 7.52%.

With `O=C(Nc1nnc(-c2ccc(Cl)cc2)o1)c1ccccc1Br`, the inhibition was 93.9% (active). For the molecule `O=C(NC(=S)Nc1cccc2c(O)cccc12)c1cccc(Br)c1`, the inhibition is 63.3% (active). `CCc1noc(C)c1C(=O)Nc1nc2ccc(OC)cc2s1`: the inhibition is -6.51%.

Turning to `FC(F)(F)c1cc(-c2ccco2)nc(NCc2ccc(Cl)cc2)n1`, the inhibition is 65.4% (active). On to `Oc1c(Cl)cc(Cl)c(Cl)c1Cc1c(O)c(Cl)cc(Cl)c1Cl`, for which the inhibition was 109% (active). As for `CC1CCCCN1S(=O)(=O)CCNC(=O)c1ccccc1` (stereo not given), the inhibition is -1.35%. The value for `CCOC(=O)c1cc(-c2ccc(F)cc2)n(CC(=O)NCc2ccccn2)c1C` was -1.39%.

`CC1Cn2c(nnc2-c2cccs2)S1` (stereo not given): the inhibition was -5.31%.

In the case of `CCCCCn1c(SCCC(C)C)nc2c1c(=O)[nH]c(=O)n2C`, the inhibition was 26.4%.

`COc1ccc(NC(=O)CS(=O)(=O)c2ccccc2)cc1`: the inhibition was -4.25%.

For `CCOc1ccc(C(=O)NC(=S)Nc2ccc(N3CCOCC3)c(Cl)c2)cc1[N+](=O)[O-]`, the inhibition was 84% (active).

Turning to `O=C(Nc1ccc(S(=O)(=O)Nc2ncccn2)cc1)C12CC3CC(CC(C3)C1)C2`, the inhibition is 7.21%. For `Cc1noc(C)c1CSCC(=O)Nc1ccc(Br)cc1Cl` the value was 32.2%; for `CC(C)(C)NC(=O)c1cccc(NC(=O)Cc2ccc(Br)cc2)c1`, 0.415%; for `O=C(Nc1nc2ccccc2s1)c1ccc2c(c1)OCO2`, -10.7%.

With `CCCC(=O)Nc1nc2ccc(NC(=O)c3c(F)c(F)c(OC)c(F)c3F)cc2s1`, the inhibition is 71.5% (active). With `COc1cc(/C=N/Nc2nc3ccccc3s2)ccc1O`, the inhibition is -7.58%. As for `Cc1cc(C)c2nc(N(CCN(C)C)C(=O)/C=C/c3cccs3)sc2c1`, the inhibition is 3.15%. In the case of `COc1cc2nc(CN(C)Cc3ccc(F)cc3)[nH]c(=O)c2cc1OC`, the inhibition was 16.4%. On to `COc1cccc(N(C(=O)c2snc(C(N)=O)c2N)C(C(=O)NCC2CCCO2)c2c[nH]c3ccccc23)c1` (stereo not given), for which the inhibition was 3.94%.

For `COc1ccc2nc(Nc3nc4ccc(NC(C)=O)cc4s3)sc2c1`, the inhibition is 54.9% (active). Turning to `Cn1sc(NC(=O)c2ccccc2)nc1=O`, the inhibition was 1.73%.

`O=C(Nc1cccc(Cl)c1)Nc1nnc(-c2ccccc2)o1`: the inhibition is 5.48%.

For the molecule `COc1ccc(C(=O)NCC(=O)N/N=C/c2ccc([N+](=O)[O-])s2)cc1OC`, the inhibition is -2.08%. As for `Cc1nc2nc(C)c(NS(=O)(=O)c3ccc(C(C)(C)C)cc3)c(=O)n2[nH]1`, the inhibition is 19.7%. `Cc1c(Cl)c([N+](=O)[O-])nn1Cc1ccc(C(=O)N/N=C\c2cc(Cl)ccc2O)o1`: the inhibition was 96.5% (active). For `Cc1ccc2c(C)c(C(=O)N3CCN(c4ccncc4)CC3)oc2c1C` the value was 4.31%; for `COC(=O)CNC(c1ccccc1Cl)c1cc(Br)ccc1NC(=O)CCN1CCOCC1` (stereo not given), -3.8%; for `Cc1occc(=O)c1OCc1c(Cl)cccc1Cl`, 1.59%. `COc1ccc(C(=O)NC2=NCCS2)c(OC)c1`: the inhibition is -2.91%.

For the molecule `FC(F)Oc1ccccc1C1CC(c2ccc(Br)s2)Nc2ncnn21` (stereo not given), the inhibition is 59.5% (active). As to `O=C(NCCC1CCCCN1S(=O)(=O)c1ccc(Cl)cc1)C(=O)NCc1ccco1` (stereo not given), the inhibition was -16.2%. For the molecule `O=C(CCn1c(=O)[nH]c2ccccc2c1=O)NCCCN1CCN(c2cccc(Cl)c2)CC1`, the inhibition was 2.26%. The value for `Nc1nc(NC(=O)/C=C/c2ccccc2)nn1-c1ccccc1` was -11.5%; that for `Oc1ccc(CN2CCN(c3ncccn3)CC2)cc1` was -0.583%; that for `FC(F)(F)c1cccc(-c2cc3ccccc3nc2N2CCCC2)c1` was 51.7% (active).

As to `CC(c1cccnc1)N(CCN(C)C)C(=O)Nc1ccc(Cl)c(Cl)c1` (stereo not given), the inhibition was -0.312%. With `Cc1ccccc1N1CCN(C2CCCN(C(=O)c3ocnc3C)C2)CC1` (stereo not given), the inhibition is -0.706%.

On to `FC(F)(F)c1cc(-c2cccs2)nc(NCc2ccco2)n1`, for which the inhibition was -2.9%. Turning to `COc1ccccc1CCC(=O)OCC(=O)N1CCN(S(=O)(=O)c2ccc(C)cc2C)CC1`, the inhibition was -9.85%. On to `CC(=O)CCC(=O)c1ccc2ccccc2c1`, for which the inhibition is 3.19%. As for `CCN1CCN(C(c2cccnc2)c2cc(Cl)c3cccnc3c2O)CC1` (stereo not given), the inhibition is 28.1%. Consider `COc1ccc(NC(=O)CSc2nc3ccccc3c(=O)n2C)cc1`, for which the inhibition was -4.23%. The value for `CN(Cc1ccccc1)C(=O)c1ccc(NC2=NC3CS(=O)(=O)CC3S2)cc1` (stereo not given) was -1.29%. In the case of `Cc1ccc(Cl)cc1N1CCN(C(=O)c2cccc3c(=O)c(C)c(-c4ccccc4)oc23)CC1`, the inhibition was 52.6% (active). For `CSCCC(NC(=O)COc1ccccc1)C(=O)OCC(=O)c1cc2ccccc2o1` (stereo not given) the value was -0.0582%; for `CC(C)COC(=O)n1c(=O)oc2ccc(S(=O)(=O)N3CCCCC3)cc21`, -4.31%. As for `CC(C)Cn1c(CCC(=O)O)ccc1-c1cccs1`, the inhibition is -8.87%. For `CCOP(=O)(OCC)C(Nc1cccc(C)c1)c1ccc(F)cc1` (stereo not given) the value was -2.54%; for `COc1ccc(S(=O)(=O)N2CCOCC2)cc1C(=O)Nc1nc2ccccc2s1`, 1.7%. Regarding `CCS(=O)(=O)Nc1cccc(-c2cc(-c3ccccc3)c3cc(C)ccc3n2)c1`, the inhibition is 97.3% (active). For `CCOC(=O)C1(Cc2cccc(OC)c2)CCCN(C(=O)CCSC)C1` (stereo not given) the value was 1.89%; for `NCC(=O)c1cccc2ccc[n+]([O-])c12`, -3.82%. Regarding `CC1(C)C2CCC1(CS(=O)(=O)NCCc1c[nH]c3ccccc13)C(=O)C2` (stereo not given), the inhibition is -7.05%. With `CCOc1cc(-c2cc(-c3ccc(NC(C)=O)cc3)nc(N)c2C#N)ccc1O`, the inhibition was 83.8% (active). On to `Cc1cc2c(c(=O)n1C)C(C(C)C)C(C#N)=C(N)O2` (stereo not given), for which the inhibition was -0.711%. Turning to `COc1ccccc1NC(=O)CSc1nc2sc3c(c2c(=O)n1-c1ccccc1)CCN(C)C3`, the inhibition is -17%.

As to `COc1cc(NS(=O)(=O)c2ccc3ccccc3c2)c2ncccc2c1`, the inhibition is 85% (active). With `CSc1ccc(S(=O)(=O)Nc2cccc(F)c2)cc1`, the inhibition was 7.04%. For the molecule `CCOC(=O)C1=C(C)N=C2c3ccccc3C(=O)C2C1c1ccc(Br)cc1` (stereo not given), the inhibition is 38.8%.

Turning to `O=c1[nH]c(CCl)nc2cc(-c3ccc(Cl)cc3)sc12`, the inhibition is 29.5%. Consider `CCCn1c(C2CCCN2c2nc(-c3ccc(C)cc3)cs2)nc2cc(Cl)c(N3CCCCC3)cc21` (stereo not given), for which the inhibition is 9.01%. The value for `COc1ccc(CCNC2=CC(=O)CC(C)(C)C2)cc1` was -6.22%; that for `O=C(Nc1ccccc1)c1nnsc1S(=O)(=O)c1ccc(Cl)cc1` was 85.8% (active). For `CC(=O)c1cccc(NC(=O)C2CCN(C(=O)c3ccccc3Cl)CC2)c1`, the inhibition was -0.79%. For `CC(OC(=O)c1ccc2noc(-c3ccccc3)c2c1)C(N)=O` (stereo not given) the value was 6.64%; for `Cc1cc(N2C(=O)C(=O)/C(=C(/O)c3ccccc3)C2c2cccc(Br)c2)no1` (stereo not given), 16.7%; for `Cc1ccc(C)c(NC(=S)NNC(=O)c2csc(C)c2)c1`, -5.04%. In the case of `CCCN(CCC)c1c([N+](=O)[O-])c(=O)oc2ccccc12`, the inhibition was -5.31%. Take `Cc1cc(OC(C)C(=O)NC2CC(C)(C)NC(C)(C)C2)c2c(C)cc(=O)oc2c1` (stereo not given): the inhibition was 2.79%. As for `CC(C)(C)c1ccc(C(=O)NCCn2c(N)c(C#N)c3nc4ccccc4nc32)cc1`, the inhibition is 8.82%. Regarding `COc1ccc(/C=C/C(=O)c2ccc(NS(=O)(=O)c3ccc(C)cc3)cc2)cc1O`, the inhibition is 31.2%. The value for `O=C(NCCCN1CCOCC1)c1cc(-c2ccccc2F)no1` was 26.3%; that for `N#CCSc1nc2ccc(N3CCOCC3)cc2c(=O)n1CCc1ccccc1` was 71.7% (active); that for `O=C(c1ccc(F)cc1)C1CCN(Cc2cn[nH]c2-c2ccccc2)CC1` was -0.535%.
